Here are results for seven compounds from PubChem BioAssay (Tox21).

A number with no mark means an inactive call. Results filed as inconclusive are left out. Calls of active or inactive are those of the source. Unless noted, calls come from the whole dose curve; as a rule, active = well fitted curve in the direction sought with a large enough effect in the repeat runs; inconclusive = weak or mixed curves; inactive = no such curve, though single readings can be large; an effect the other way counts as inactive or inconclusive.

Assay [1] deals with Progesterone receptor (Homo sapiens) (UniProt P06401). The experiment in a line: qHTS assay to identify small molecule agonists of the progesterone receptor (PR) signaling pathway (AID 1346784; calls by dose curve; note: nearly all actives have a fitted effect of over 30% in size). A digest of the protocol:
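HEK 293T PR-UAS-bla reporter cells, 2% charcoal-stripped FBS; 6 hr settle at 37C/5% CO2, compound (DMSO) 16 hr, LiveBLAzer B/G FRET substrate 2 hr RT, fluorescence intensity read.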
Background: Quantitative high-throughput screening tests each substance at several concentrations.

The nature of assay [2]: qHTS assay to identify small molecule antagonists of the progesterone receptor (PR) signaling pathway - cell viability counter screen (AID 1346798). Note: series mostly up to about 92 µM; nearly all actives have a fitted effect of over 50% in size. An outline of the steps: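 Luminescence readout (CellTiter-Glo, 30 min, RT) of viability in PR-UAS-bla HEK293T cells exposed to compound and R5020 agonist for 16 hr at 37C, 5% CO2; run in the same wells as the beta-lactamase reporter read.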

The nature of assay [3]: qHTS assay to identify small molecule agonists of the progesterone receptor (PR) signaling pathway - cell viability counter screen (AID 1346799; calls by dose curve; note: nearly all actives have a fitted effect of over 45% in size). A digest of the protocol: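 HEK293T PR-UAS-bla, 3,000 cells/well, 2% charcoal-stripped FBS; 6 h settle, compound 16 h at 37C/5% CO2; LiveBLAzer 2 h RT, then CellTiter-Glo 30 min RT, luminescence read.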
Assay [4] is described as follows: qHTS assay to identify small molecule antagonists of the TGF-beta/Smad signaling pathway - cell viability counter screen (AID 1346824). Note: nearly all actives have a fitted effect of over 50% in size. A digest of the protocol: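 SBE-bla HEK 293T cells, incubated overnight, then compound plus 0.25 ng/mL TGF-beta1 (stock added) for 5 hr at 37 C. Viability was read in the same wells by CellTiter-Glo luminescence after 30 min at room temperature.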

The nature of assay [5]: qHTS assay to identify small molecule agonists of the TGF-beta/Smad signaling pathway - cell viability counter screen (AID 1346829). Note: top concentration of the series differs between compounds; nearly all actives have a fitted effect of over 45% in size. A digest of the protocol:
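Tox21 qHTS format: SBE-bla HEK 293T cells treated with DMSO-dissolved compounds for 5 hr; CellTiter-Glo luminescence after 30 min at room temperature.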

Assay [6] is described as follows: qHTS assay to identify small molecule agonists of the TGF-beta/Smad signaling pathway (AID 1346859; active = well fitted activation curve with a large enough effect in the signal ratio in the repeat runs, not every such curve was filed as active; the % refers to the signal ratio; note: series mostly up to about 77 µM). A digest of the protocol: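 Read-out: fluorescence at 460 and 530 nm (405 nm excitation) after a 2 hr room-temperature incubation with beta-lactamase FRET substrate. SBE-bla HEK 293T cells had been treated with test compounds for 5 hr at 37 C.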
A short description of assay [7]: Human pregnane X receptor (PXR) small molecule agonists, qHTS cell viability counter screen (AID 1346977). Note: nearly all actives have a fitted effect of over 50% in size. A digest of the protocol: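 Fluorescence read-out (CellTiter-Fluor) of viability in PXR-Luc HepG2 cells, multiplexed with the luciferase agonist read. Compounds in DMSO added after 5hr plating; 24hr total exposure at 37C, 5% CO2.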
Assay [8] can be described thus: Caspase-3/7 induction in HepG2 cells by small molecules, qHTS assay (AID 1346978). Note: nearly all actives have a fitted effect of over 15% in size. A digest of the protocol:
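Wild-type HepG2 cells, 2,000/well, settled 5 hr at 37 C and 5% CO2, then compound-treated for 17 hr; caspase-3/7 activity read by luminescent Caspase-Glo 3/7 after 30 min at room temperature.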

Assay [9] in a line: Caspase-3/7 induction in CHO-K1 cells by small molecules, qHTS cell viability counter screen (AID 1346979). Note: nearly all actives have a fitted effect of over 35% in size. An outline of the steps:
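CHO-K1 wt, 1,500 cells/well; 5hr pre-incubation 37C/5% CO2; compound pin transfer (DMSO); 16hr exposure; CellTiter-Fluor added, 1hr, fluorescence read.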

Assay [10] is described as follows: Caspase-3/7 induction in CHO-K1 cells by small molecules, qHTS assay (AID 1346980). Note: nearly all actives have a fitted effect of over 15% in size. A digest of the protocol:
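Wild-type CHO-K1 cells exposed to compounds for 17hr at 37 C, 5% CO2. Caspase-3/7 activity then measured by Caspase-Glo 3/7 luminescence after 30min at room temperature.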

Assay [11] can be described thus: Caspase-3/7 induction in HepG2 cells by small molecules, qHTS cell viability counter screen (AID 1346981). Note: series mostly up to about 92 µM; nearly all actives have a fitted effect of over 30% in size. An outline of the steps:
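Wild-type HepG2 cells (2,000/well) were allowed to settle for 5 hr at 37 C, 5% CO2, then dosed with compounds in DMSO by pin transfer. After 16 hr at 37 C, CellTiter-Fluor was added and fluorescence read 1 hr later.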

The target in assay [12] is Nuclear receptor subfamily 1 group I member 2 (Homo sapiens) (UniProt O75469). The experiment in a line: Human pregnane X receptor (PXR) small molecule agonists, qHTS assay (AID 1346982). Note: nearly all actives have a fitted effect of over 35% in size. Note: potency is the fitted concentration of half-maximal effect. An outline of the steps:
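PXR-Luc HepG2 cells (CYP3A4 promoter-driven luciferase) were seeded in medium with 5% charcoal-stripped FBS, left 5 hr at 37 C, then exposed to compounds in DMSO for 24 hr. Luminescence was read after ONE-Glo addition.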

Assay [13] deals with Cytochrome P450 2D6 (Homo sapiens) (UniProt P10635). The experiment in a line: Cytochrome P450 Family 2 Subfamily D Member 6 (CYP2D6) small molecule antagonists: luciferase reporter qHTS assay (AID 1671196). Note: nearly all actives have a fitted effect of over 50% in size. Note: potency is the fitted concentration of half-maximal effect. An outline of the steps:
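CYP2D6 enzyme–substrate mix was held with compound for 10 min at room temperature, then NADPH regeneration solution was added and the reaction ran 1 h at room temperature. Luciferin product was detected by luminescence after 20 min with detection reagent.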

Assay [14] concerns the target Cytochrome P450 2C19 (Homo sapiens) (UniProt P33261). The experiment in a line: Cytochrome P450 Family 2 Subfamily C Member 19 (CYP2C19) small molecule antagonists: luciferase reporter qHTS assay (AID 1671197). Note: series mostly up to about 120 µM; nearly all actives have a fitted effect of over 65% in size. An outline of the steps: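 Relative luminescence units recorded 20 min after the detection reagent stopped a 1 h, 37C CYP2C19 reaction on proluciferin substrate, which was started by NADPH regeneration following 10 min room-temperature compound preincubation; ketoconazole positive control.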
(In general: Reporter assays use an easily measured gene product as a stand-in for the process of interest.)

Assay [15] concerns the target Thyrotropin-releasing hormone receptor (Homo sapiens) (UniProt P34981). Nature of the assay: qHTS assay to identify small molecule antagonists of the thyrotropin-releasing hormone receptor (TRHR) signaling pathway (AID 1346877; active = well fitted inhibition curve with a large enough effect in the repeat runs, not every such curve was filed as active; note: series mostly up to about 51 µM). A digest of the protocol:
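TRHR-expressing HEK293 cells were seeded, cultured 18 h at 37 °C, then loaded with calcium dye for 2 h. Compounds were pre-incubated 5 min at room temperature before 1 nM TRH (final) was added, and kinetic fluorescence was recorded for 3 min.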

The target is the same in assay [16]. The experiment in a line: qHTS assay to identify small molecule agonists of the thyrotropin-releasing hormone receptor (TRHR) signaling pathway (AID 1346891; calls by dose curve; note: series mostly up to about 58 µM). A digest of the protocol:
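HEK293/TRHR cells, 1500 per well, 18 h 37 °C; Ca dye 2 h 37 °C; pin-tool compound addition (agonist mode); kinetic fluorescence 3 min, 1 s reads; 15 concentrations, triplicate.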

The target in assay [17] is Nuclear receptor subfamily 1 group I member 2 (Rattus norvegicus) (UniProt Q9R1A7). The experiment in a line: Rat pregnane X receptor (rPXR) activation by small molecules, qHTS assay (AID 1346983). Note: nearly all actives have a fitted effect of over 20% in size. The settings on record: rPXR luciferase reporter cells, One-Glo luminescence, 24 h; max activation: stronger effect = higher value. An outline of the steps: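 Cell-based rPXR activation assay: rPXR cells, 2,000 per well, rested 5hr at 37 C, then exposed to compounds in DMSO for 24 hr at 37 C. Luciferase activity read by One-Glo luminescence after 30 min at room temperature.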

Assay [18] concerns the target Nuclear receptor subfamily 1 group I member 2 (Homo sapiens) (UniProt O75469). Nature of the assay: CYP3A4 induction through human pregnane X receptor (PXR) by small molecules, qHTS assay (AID 1346984). Note: nearly all actives have a fitted effect of over 40% in size. An outline of the steps: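 DPX-2 cells (HepG2 co-transfected with PXR and CYP3A4 promoter-luciferase) treated with compounds 24 h at 37C; luciferin-IPA CYP3A4 substrate 3uM final added for 3 h, then One-Glo; luminescence read. qHTS format.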

The target is the same in assay [19]. The experiment in a line: Human pregnane X receptor (PXR) activation by small molecules, qHTS assay (AID 1346985). Note: nearly all actives have a fitted effect of over 40% in size. A digest of the protocol:
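DPX-2 cells (HepG2 co-transfected with a PXR response element and a CYP3A4-promoter luciferase construct) were seeded at 2,000 per well, rested 5 hr at 37C, then exposed to DMSO-dissolved compounds for 24 hr. Activation was read as luciferase luminescence.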

The target of assay [20] is Progesterone receptor (Homo sapiens) (UniProt P06401). The experiment in a line: qHTS assay to identify small molecule antagonists of the progesterone receptor (PR) signaling pathway (AID 1346795; active = well fitted inhibition curve with a large enough effect in the signal ratio in the repeat runs, not every such curve was filed as active; the % refers to the signal ratio). A digest of the protocol: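 Beta-lactamase reporter, HEK293T PR-UAS-bla line; 2% charcoal-stripped FBS; 6 hr pre-incubation, 37C/5% CO2. Compound + R5020 1 nM final, 16 hr. LiveBLAzer B/G FRET substrate, 2 hr RT; fluorescence intensity read.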
% is set by controls: 0 for no effect and ±100 for the full control effect.

Chain of Progesterone receptor (Homo sapiens) (P06401 whole entry, looked up): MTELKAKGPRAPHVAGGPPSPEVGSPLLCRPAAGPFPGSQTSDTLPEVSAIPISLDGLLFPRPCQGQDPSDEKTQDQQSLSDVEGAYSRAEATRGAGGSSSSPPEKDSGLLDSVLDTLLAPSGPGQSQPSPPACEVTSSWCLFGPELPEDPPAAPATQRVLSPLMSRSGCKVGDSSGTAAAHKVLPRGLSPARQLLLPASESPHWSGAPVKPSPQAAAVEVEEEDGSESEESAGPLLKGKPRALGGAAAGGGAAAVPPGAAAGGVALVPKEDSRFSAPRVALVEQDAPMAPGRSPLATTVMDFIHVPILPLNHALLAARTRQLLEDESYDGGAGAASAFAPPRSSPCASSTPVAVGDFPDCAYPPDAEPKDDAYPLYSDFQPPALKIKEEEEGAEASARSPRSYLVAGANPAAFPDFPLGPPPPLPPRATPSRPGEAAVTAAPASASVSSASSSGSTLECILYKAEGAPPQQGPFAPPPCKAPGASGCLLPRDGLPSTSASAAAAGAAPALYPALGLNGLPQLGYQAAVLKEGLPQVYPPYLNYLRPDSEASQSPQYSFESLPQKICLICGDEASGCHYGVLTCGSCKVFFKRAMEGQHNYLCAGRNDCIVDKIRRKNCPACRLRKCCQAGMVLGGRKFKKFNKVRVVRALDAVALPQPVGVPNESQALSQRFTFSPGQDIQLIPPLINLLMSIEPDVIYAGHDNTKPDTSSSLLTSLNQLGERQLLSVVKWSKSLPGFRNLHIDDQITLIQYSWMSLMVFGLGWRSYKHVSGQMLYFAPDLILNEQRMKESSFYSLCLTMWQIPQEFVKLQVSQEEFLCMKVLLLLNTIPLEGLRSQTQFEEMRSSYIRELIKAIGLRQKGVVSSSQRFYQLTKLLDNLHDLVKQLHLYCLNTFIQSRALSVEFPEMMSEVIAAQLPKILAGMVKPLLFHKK
Chain of Thyrotropin-releasing hormone receptor (Homo sapiens) (P34981 whole entry, looked up): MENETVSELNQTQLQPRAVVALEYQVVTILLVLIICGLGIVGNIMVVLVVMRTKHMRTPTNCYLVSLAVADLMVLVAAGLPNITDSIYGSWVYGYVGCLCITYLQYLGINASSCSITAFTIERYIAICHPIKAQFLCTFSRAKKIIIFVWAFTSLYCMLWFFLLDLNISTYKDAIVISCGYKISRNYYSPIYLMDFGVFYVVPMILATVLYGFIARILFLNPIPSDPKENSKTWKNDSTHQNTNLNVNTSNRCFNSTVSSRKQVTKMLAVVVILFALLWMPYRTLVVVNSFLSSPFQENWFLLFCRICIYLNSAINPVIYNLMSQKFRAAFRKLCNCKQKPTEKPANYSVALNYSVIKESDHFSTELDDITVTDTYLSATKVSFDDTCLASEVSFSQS
Chain of Cytochrome P450 2D6 (Homo sapiens) (P10635 whole entry, looked up): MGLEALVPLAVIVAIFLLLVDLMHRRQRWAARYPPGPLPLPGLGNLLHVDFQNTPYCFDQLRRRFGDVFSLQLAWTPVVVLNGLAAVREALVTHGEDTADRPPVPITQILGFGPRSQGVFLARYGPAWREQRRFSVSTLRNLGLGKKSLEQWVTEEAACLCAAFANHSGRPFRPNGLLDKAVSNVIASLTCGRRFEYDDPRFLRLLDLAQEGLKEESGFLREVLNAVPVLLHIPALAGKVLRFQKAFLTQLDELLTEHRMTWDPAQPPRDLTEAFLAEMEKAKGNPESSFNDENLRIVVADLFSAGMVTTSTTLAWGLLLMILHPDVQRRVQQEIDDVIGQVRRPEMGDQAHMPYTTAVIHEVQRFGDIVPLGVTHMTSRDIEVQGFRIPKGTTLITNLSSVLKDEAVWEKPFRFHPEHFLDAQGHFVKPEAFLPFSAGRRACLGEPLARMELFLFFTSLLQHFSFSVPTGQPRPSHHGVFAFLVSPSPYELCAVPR
Chain of Nuclear receptor subfamily 1 group I member 2 (Homo sapiens) (O75469 whole entry, looked up): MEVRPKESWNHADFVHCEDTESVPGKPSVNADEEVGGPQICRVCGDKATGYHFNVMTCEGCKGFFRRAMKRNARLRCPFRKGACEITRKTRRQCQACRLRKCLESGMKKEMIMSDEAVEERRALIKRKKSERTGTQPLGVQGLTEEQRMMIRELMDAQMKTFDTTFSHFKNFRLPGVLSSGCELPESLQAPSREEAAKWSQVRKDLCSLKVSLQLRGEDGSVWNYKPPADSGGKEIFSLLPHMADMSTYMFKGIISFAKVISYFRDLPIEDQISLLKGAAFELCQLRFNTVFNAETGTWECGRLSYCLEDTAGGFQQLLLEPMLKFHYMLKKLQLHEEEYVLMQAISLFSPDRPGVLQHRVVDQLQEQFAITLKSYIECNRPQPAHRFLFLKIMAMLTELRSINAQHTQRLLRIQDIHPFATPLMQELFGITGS
Chain of Cytochrome P450 2C19 (Homo sapiens) (P33261 whole entry, looked up): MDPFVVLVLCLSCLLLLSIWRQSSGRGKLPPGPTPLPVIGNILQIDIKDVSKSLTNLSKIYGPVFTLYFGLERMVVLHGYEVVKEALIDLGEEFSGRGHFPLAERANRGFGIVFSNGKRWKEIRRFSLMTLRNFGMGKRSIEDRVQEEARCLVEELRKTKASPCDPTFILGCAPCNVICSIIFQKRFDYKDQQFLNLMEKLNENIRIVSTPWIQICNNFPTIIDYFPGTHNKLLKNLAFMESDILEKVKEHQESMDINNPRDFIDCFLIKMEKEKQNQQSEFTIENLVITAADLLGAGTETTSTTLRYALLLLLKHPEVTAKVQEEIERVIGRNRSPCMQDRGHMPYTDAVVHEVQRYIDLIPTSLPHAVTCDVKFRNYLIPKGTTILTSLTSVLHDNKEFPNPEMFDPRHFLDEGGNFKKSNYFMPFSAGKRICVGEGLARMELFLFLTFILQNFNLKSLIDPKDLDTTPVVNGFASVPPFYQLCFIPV
Chain of Nuclear receptor subfamily 1 group I member 2 (Rattus norvegicus) (Q9R1A7 whole entry, looked up): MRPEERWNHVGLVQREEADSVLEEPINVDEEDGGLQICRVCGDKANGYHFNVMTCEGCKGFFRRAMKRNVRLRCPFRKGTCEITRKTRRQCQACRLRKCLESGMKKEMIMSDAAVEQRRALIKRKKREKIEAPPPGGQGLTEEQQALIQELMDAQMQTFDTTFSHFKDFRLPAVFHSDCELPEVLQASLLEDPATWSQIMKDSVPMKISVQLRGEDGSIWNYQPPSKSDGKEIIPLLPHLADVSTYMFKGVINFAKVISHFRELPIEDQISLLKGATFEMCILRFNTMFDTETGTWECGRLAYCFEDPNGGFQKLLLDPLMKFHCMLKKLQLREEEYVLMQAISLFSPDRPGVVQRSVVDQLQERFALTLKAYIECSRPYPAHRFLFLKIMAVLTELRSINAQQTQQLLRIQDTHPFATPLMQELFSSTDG

For `CC(C)c1ccc2ncccc2c1`, the Potency result in [1], in assay [2], in [3], in assay [7], in [9] and in assay [11] was “inactive” in each case. The Potency result in assay [12], in assay [13] and in assay [14] was “inactive” each time. The compound was called inactive in assay [4], in assay [5], in assay [6], in assay [8] and in assay [10].

Turning to `COc1cc(-c2ccc(=O)[nH]n2)ccc1OC(F)F`, the Potency entry in assay [1], in assay [2], in assay [3], in assay [16], in assay [7] and in assay [9] was “inactive” throughout. For the same compound, in assay [11], the Potency entry was “inactive”. Also, the outcome in assay [4], in assay [5], in assay [6], in assay [15] and in assay [10] was inactive. The values for the Potency in assay [12] and in assay [13] were 4.73 µM (active) and 4.36 µM (active), respectively.

Take `C[C@@H]1CCC[C@H](C)N1`: the Potency result in assay [1], in [2], in assay [3], in assay [7], in assay [9] and in assay [11] was “inactive” throughout. Moreover, the Potency entry in assay [12], in [18] and in assay [19] was “inactive” in each case. Moreover, the compound was called inactive in [4], in [5], in [6], in assay [8] and in assay [10]. For the same compound, the max activation in assay [17] is -0.283%.

Take `NC(=O)N[C@@H](CCC(=O)O)C(=O)O`: the Potency result in assay [1], in assay [20], in [2], in [7], in assay [9] and in assay [11] was “inactive” each time. The Potency result in assay [12], in assay [18], in [19], in [13] and in [14] was “inactive” in each case. The compound was classed as inactive in assay [4] and in [6]. The max activation in assay [17] is -3.04%.

`CC(C)[C@H]1CC[C@@H](C)CC1=O`: the Potency entry in assay [1], in [2], in assay [3], in assay [7], in [9] and in assay [11] was “inactive” each time. Moreover, the Potency entry in assay [12] and in [13] was “inactive” in each case. In addition, the call in assay [5], in assay [6] and in assay [8] was inactive.

In the case of `CN(C)CCN(C)CCN(C)C`, the Potency entry in assay [1], in assay [20], in assay [2], in assay [7], in [9] and in [11] was “inactive” in each case. Besides, in [13], the Potency entry is “inactive”. Moreover, the compound was classed as inactive in [4], in assay [5], in assay [15] and in assay [10]. Also, in assay [12], the Potency was 29.6 µM (active).

For `CC1=CCC(O)(C(C)C)CC1` (stereo not given), the Potency entry in assay [1], in assay [2], in [3], in assay [16], in assay [7] and in assay [9] was “inactive” in each case. For the same compound, the Potency entry in assay [11], in assay [12] and in assay [14] was “inactive” each time. The compound was classed as inactive in assay [4], in assay [5], in assay [6], in [15], in [8] and in assay [10].
